# In PubChem BioAssay AID651871 (Sanford-Burnham Center for Chemical Genomics, 2012):
# Tested on: HL-1
# Assay: cardiomyocyte survival under oxidative or metabolic stress – cell-based, panel, H9c2 and HL-1, ATP luminescence, set 2, SAR follow-up (AID 651871);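 also: cells exposed to stressor for 2 h before ATP readout; reference of the scale not given here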
# Conditions: H9c2/HL-1 cardiomyocytes, 2-deoxyglucose stress, with 2-deoxyglucose, run 8, at 79 µM (top of the series)
row,Compound,activity (protection/inhibition) [%]
1,COc1ccc2c(c1OC)C(=O)N1c3ccccc3C(=O)N(Cc3cccc(Cl)c3Cl)C21 (stereo not drawn),-9.25
2,COc1ccc2nc(-c3cc(OC)c(OC)c(OC)c3)cc(C(=O)NCC(=O)Nc3ccc(C(C)=O)cc3)c2c1,97.2
3,CCOC(=O)c1cccc(NC(=O)CNC(=O)c2cc(-c3cc(OC)c(OC)c(OC)c3)nc3ccccc23)c1,74.3
